Reference: PubChem BioAssay (Tox21)
Values joined by “and” are separate entries in the source; they are usually repeats but may differ in a detail not shown here. Equal values may be shown once. Records with an inconclusive call do not appear. Some compounds were tested as several samples or in several runs, with calls that do not always agree. Active and inactive are the calls of the source. Unless noted, the call rests on the fitted dose curve.

Columns and labels:
[1] = Nuclear factor erythroid 2-related factor 2/antioxidant responsive element (Nrf2/ARE) small molecule agonists: qHTS cell viability counter screen in human keratinocytes (AID 1919968; active means well fitted curve in the direction sought with a large enough effect in the repeat runs; an effect the other way counts as inactive or inconclusive; further: nearly all actives have a fitted effect of over 55% in size; further: potency means the concentration at half of the fitted maximal effect)
In short: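 Cytotoxicity was multiplexed with the Nrf2/ARE luciferase assay in the same wells. Stably transfected HaCaT keratinocytes were treated with test compounds for 23 h at 37 C. Cell viability was then measured by CellTiter-Fluor fluorescence.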

[2] = Nuclear factor erythroid 2-related factor 2/antioxidant responsive element (Nrf2/ARE) small molecule agonists: luciferase reporter gene qHTS assay in human keratinocytes (AID 1919969); further: nearly all actives have a fitted effect of over 35% in size; further: potency means the concentration at half of the fitted maximal effect
[3] = biological target: Gonadotropin-releasing hormone receptor (Homo sapiens) (UniProt P30968); assay: Human gonadotropin-releasing hormone receptor (GnRHR) small molecule agonists, calcium flux assay in GnRHR-HEK293 cells (AID 1920063); further: nearly all actives have a fitted effect of over 35% in size
Sequence of Gonadotropin-releasing hormone receptor (Homo sapiens) (P30968 whole entry, looked up): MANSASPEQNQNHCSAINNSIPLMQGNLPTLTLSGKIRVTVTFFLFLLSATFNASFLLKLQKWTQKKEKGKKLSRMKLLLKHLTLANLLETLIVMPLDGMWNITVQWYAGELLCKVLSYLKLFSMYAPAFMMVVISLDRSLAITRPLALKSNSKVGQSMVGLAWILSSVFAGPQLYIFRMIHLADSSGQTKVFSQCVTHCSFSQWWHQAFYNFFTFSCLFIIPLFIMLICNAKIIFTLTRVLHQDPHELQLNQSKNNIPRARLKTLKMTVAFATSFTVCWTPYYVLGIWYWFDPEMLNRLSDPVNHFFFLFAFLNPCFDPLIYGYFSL
In short: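 Agonist activity was measured as intracellular calcium flux in HEK293 cells engineered to stably express human GnRHR. After dye loading for 1 hour at 37 C, compounds in DMSO were added and fluorescence was followed for 3 minutes.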

[4] = biological target: KiSS-1 receptor (Homo sapiens) (UniProt Q969F8); assay: Human kisspeptin (KISS1R) small molecule agonists, calcium flux assay in KISS1R-HEK293 cells (AID 1920064; active means well fitted curve in the direction sought with a large enough effect in the repeat runs; an effect the other way counts as inactive or inconclusive)
Sequence of KiSS-1 receptor (Homo sapiens) (Q969F8 whole entry, looked up): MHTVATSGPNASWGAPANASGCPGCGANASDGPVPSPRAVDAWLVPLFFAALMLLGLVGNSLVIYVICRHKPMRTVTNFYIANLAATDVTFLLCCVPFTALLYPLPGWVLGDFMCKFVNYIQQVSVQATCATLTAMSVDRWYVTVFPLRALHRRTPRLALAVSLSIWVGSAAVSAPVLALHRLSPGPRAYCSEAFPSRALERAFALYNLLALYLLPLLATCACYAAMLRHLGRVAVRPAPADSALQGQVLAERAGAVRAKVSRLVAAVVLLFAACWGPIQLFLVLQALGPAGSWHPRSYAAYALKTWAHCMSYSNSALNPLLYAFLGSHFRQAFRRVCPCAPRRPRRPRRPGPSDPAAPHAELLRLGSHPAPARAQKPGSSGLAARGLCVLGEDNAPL
In short: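 Agonist activity is monitored as intracellular calcium rise in engineered HEK293 cells carrying human KISS1R. Cells are dye-loaded for 1 h at 37 C before compound addition, and fluorescence is recorded for 3 min.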

[5] = G protein-coupled receptor (GPCR) small molecule agonists, calcium flux assay: HEK293 wild type cell line counter screen (AID 1920065)
In short: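 Seed cells, incubate 18 h (37 C, 5% CO2); add calcium dye, 1 h at 37 C; pin-transfer compounds, ATP control or DMSO; read fluorescence 480/540 nm each second for 3 min.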

[6] = p53 small molecule agonists, cell-based qHTS assay with human liver microsomes (AID 1963577);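 further: p53 response element beta-lactamase reporter cells with liver microsomes plus NADPH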
In short: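 With metabolic activation: human liver microsomes (0.5 mg/mL final) plus NADPH (0.5 mg/mL final) added alongside compounds to p53RE-bla cells; 16 h 37 C exposure; beta-lactamase read by LiveBLAzer fluorescence.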

[7] = p53 small molecule agonists, cell-based qHTS assay with rat liver microsomes (AID 1963578)
In short: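 Metabolic activation by rat liver microsomes and NADPH, each 0.5 mg/mL final, added right after compounds to p53RE-bla reporter cells (4,000/well, plated 5 h earlier). 16 h at 37 C, then LiveBLAzer substrate for 2 h at room temperature in the dark; fluorescence read-out.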

[8] = p53 small molecule agonists, cell-based qHTS assay with human liver microsomes: qHTS cell viability counter screen (AID 1963579); further: nearly all actives have a fitted effect of over 45% in size
In short: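 Metabolic activation used human liver microsomes and NADPH, both 0.5 mg/mL final, over 16 hours at 37 C on p53RE-bla cells (4,000/well). Cytotoxicity measured by CellTiter-Glo luminescence, 30 min at room temperature.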

[9] = p53 small molecule agonists, cell-based qHTS assay with rat liver microsomes: qHTS cell viability counter screen (AID 1963580); further: nearly all actives have a fitted effect of over 45% in size; further: potency means the concentration at half of the fitted maximal effect
In short: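 Cytotoxicity counter screen: intracellular ATP read by CellTiter-Glo luminescence in the p53 reporter wells. HCT-116 p53RE-bla cells were treated for 16 h at 37 C alongside rat liver microsomes and NADPH, each 0.5 mg/mL final.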

[10] = p53 small molecule agonists, cell-based qHTS assay: qHTS cell viability counter screen (AID 1963581); further: nearly all actives have a fitted effect of over 45% in size; further: potency means the concentration at half of the fitted maximal effect
In short: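 Viability was counter-screened in parallel with the p53 agonist reporter by measuring intracellular ATP luminescence in the same HCT-116 p53RE-bla wells after 16 h compound treatment at 37 C.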

[11] = p53 small molecule agonists, cell-based qHTS assay (AID 1963582; active means well fitted activation curve with a large enough effect in the signal ratio in the repeat runs, not every such curve was filed as active; the % refers to the signal ratio)
In short: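 Cells carrying a p53-responsive bla reporter are treated with test compounds for 16 h at 37 C; beta-lactamase activity is then detected with LiveBLAzer B/G FRET substrate after 2 h at room temperature.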

[12] = biological target: 5-hydroxytryptamine receptor 2A (Homo sapiens) (UniProt P28223); assay: 5-hydroxytryptamine receptor 2A (HTR2A) small molecule antagonists, cell-based qHTS assay (AID 1963586); further: nearly all actives have a fitted effect of over 45% in size
Sequence of 5-hydroxytryptamine receptor 2A (Homo sapiens) (P28223 whole entry, looked up): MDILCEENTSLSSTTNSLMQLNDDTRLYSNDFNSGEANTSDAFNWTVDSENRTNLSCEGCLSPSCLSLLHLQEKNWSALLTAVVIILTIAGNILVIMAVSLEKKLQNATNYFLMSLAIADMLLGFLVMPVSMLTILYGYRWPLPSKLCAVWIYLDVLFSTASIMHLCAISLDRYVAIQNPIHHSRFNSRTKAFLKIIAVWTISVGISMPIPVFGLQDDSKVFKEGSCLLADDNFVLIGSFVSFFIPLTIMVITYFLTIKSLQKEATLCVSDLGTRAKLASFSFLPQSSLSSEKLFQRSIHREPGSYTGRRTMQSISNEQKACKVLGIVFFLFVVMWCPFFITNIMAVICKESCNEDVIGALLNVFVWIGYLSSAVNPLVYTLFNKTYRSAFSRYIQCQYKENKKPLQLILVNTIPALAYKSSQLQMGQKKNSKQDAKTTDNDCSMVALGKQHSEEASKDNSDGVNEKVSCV
In short: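 CHO cells stably expressing human HTR2A were plated for 18 h at 37 C, then loaded with calcium dye for 1 h. Compounds were preincubated 5 min at room temperature before DOI (4 nM solution) was added. Kinetic fluorescence was read for 3 min.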

[13] = biological target: 5-hydroxytryptamine receptor 2A (Homo sapiens) (UniProt P28223); assay: 5-hydroxytryptamine receptor 2A (HTR2A) small molecule agonists, cell-based qHTS assay (AID 1963587); further: nearly all actives have a fitted effect of over 30% in size
In short: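 Kinetic calcium-flux fluorescence (2 min, 1 sec intervals) after compound addition in agonist mode. HTR2A-CHO cells were cultured 18 h, then dye-loaded 1 h at 37 C.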

[14] = biological target: Muscarinic acetylcholine receptor M1 (Homo sapiens) (UniProt P11229); assay: Cholinergic receptor muscarinic 1 (CHRM1) small molecule antagonists, cell-based qHTS assay (AID 1963588); further: nearly all actives have a fitted effect of over 40% in size; further: potency means the concentration at half of the fitted maximal effect
Sequence of Muscarinic acetylcholine receptor M1 (Homo sapiens) (P11229 whole entry, looked up): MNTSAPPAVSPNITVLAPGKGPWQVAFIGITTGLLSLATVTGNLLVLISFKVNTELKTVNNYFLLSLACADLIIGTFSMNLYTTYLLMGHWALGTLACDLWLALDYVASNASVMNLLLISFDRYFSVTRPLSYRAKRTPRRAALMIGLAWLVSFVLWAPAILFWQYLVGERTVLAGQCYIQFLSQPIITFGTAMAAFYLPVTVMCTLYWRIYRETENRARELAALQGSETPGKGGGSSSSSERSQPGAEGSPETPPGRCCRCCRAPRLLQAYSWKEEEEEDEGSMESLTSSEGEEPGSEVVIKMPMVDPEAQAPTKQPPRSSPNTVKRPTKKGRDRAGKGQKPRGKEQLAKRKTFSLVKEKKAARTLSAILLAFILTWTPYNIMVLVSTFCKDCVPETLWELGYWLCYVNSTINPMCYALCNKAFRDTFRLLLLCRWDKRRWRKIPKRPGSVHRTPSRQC
In short: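 Compounds were tested at 15 concentrations in three independent runs. Dye-loaded CHRM1-CHO cells were exposed 5 min at room temperature before stimulation by acetylcholine added at 50nM. Intracellular calcium was read kinetically on FDSS for 3 min.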

[15] = biological target: Muscarinic acetylcholine receptor M1 (Homo sapiens) (UniProt P11229); assay: Cholinergic receptor muscarinic 1 (CHRM1) small molecule agonists, cell-based qHTS assay (AID 1963589); further: nearly all actives have a fitted effect of over 35% in size
In short: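 Cells were plated and incubated 18 h at 37 C/5% CO2, loaded with calcium dye for 1 h at 37 C, then treated with compounds in DMSO. Fluorescence was recorded kinetically at 1 sec intervals.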

[16] = cAMP Responsive Elements (CRE) small molecule agonists, cell-based qHTS assay (AID 1963590)
In short: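 Cells carrying a CRE-driven beta-lactamase reporter (HEK 293T) are seeded, incubated overnight (18 h), and treated with test compounds for 3 h at 37 C; reporter activity is then detected with a FRET substrate after 2 h at room temperature.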

[17] = cAMP Responsive Elements (CRE) small molecule antagonists, cell-based qHTS assay (AID 1963591; active means well fitted inhibition curve with a large enough effect in the signal ratio in the repeat runs, not every such curve was filed as active; the % refers to the signal ratio)
In short: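 Cells (CRE-bla HEK 293T, DMEM with 10% dialyzed FBS and 25 mM HEPES) are seeded and incubated 18 h. Compounds are added with NKH477 agonist at 0.25 uM final for 3 h, then FRET substrate for 2 h.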

[18] = biological target: Beta-2 adrenergic receptor (Homo sapiens) (UniProt P07550); assay: Adrenergic beta2 receptor (ADRB2) small molecule antagonists, cell-based qHTS assay (AID 1963592); further: series mostly up to about 92 µM; nearly all actives have a fitted effect of over 50% in size
Sequence of Beta-2 adrenergic receptor (Homo sapiens) (P07550 whole entry, looked up): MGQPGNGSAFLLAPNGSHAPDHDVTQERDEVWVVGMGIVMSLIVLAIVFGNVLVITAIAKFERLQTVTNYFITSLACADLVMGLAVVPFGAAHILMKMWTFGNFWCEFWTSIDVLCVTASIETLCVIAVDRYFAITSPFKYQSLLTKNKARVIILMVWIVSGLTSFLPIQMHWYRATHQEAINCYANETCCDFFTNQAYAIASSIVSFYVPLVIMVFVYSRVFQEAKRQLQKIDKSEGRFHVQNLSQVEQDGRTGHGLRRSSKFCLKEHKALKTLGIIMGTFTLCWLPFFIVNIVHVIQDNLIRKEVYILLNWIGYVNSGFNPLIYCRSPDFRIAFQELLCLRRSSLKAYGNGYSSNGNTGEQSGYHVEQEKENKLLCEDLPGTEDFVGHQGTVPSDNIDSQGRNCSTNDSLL
In short: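 Assay format: CHO-ADRB2 cells, 18-20hr seeding at 37C/5% CO2, then compound plus 1nM isoproterenol agonist mix for 0.5hr RT. Homogeneous time-resolved fluorescence cAMP detection after 1hr, expressed as 665/615 nm ratio.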

[19] = biological target: D(2) dopamine receptor (Homo sapiens) (UniProt P14416); assay: Dopamine D2 receptor (DRD2) small molecule agonists, cell-based qHTS assay (AID 1963594); further: nearly all actives have a fitted effect of over 35% in size
Sequence of D(2) dopamine receptor (Homo sapiens) (P14416 whole entry, looked up): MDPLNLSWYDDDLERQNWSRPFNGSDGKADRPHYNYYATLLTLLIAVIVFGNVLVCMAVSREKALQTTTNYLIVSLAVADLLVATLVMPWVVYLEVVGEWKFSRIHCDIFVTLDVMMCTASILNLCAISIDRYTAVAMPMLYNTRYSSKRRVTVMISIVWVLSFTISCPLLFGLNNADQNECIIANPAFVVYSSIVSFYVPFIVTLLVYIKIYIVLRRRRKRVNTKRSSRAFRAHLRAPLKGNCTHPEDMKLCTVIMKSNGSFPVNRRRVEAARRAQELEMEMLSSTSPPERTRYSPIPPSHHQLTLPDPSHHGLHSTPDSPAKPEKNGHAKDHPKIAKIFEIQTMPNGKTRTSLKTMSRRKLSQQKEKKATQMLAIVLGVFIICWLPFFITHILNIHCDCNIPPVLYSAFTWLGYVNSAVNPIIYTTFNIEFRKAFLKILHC
In short: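 cAMP accumulation in DRD2-HEK293 cells measured by HTRF after 1 h detection; compounds added 10 min before NKH477 (200nM […]) forskolin-analogue stimulation, 30 min at room temperature, with Ro20-1724 present at 0.1 mM final.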

[20] = biological target: D(2) dopamine receptor (Homo sapiens) (UniProt P14416); assay: Dopamine D2 receptor (DRD2) small molecule antagonists, cell-based qHTS assay (AID 1963595; active means well fitted inhibition curve with a large enough effect in the signal ratio in the repeat runs, with a control signal flat; the % refers to the signal ratio)
In short: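 Stable D2 receptor HEK293 line, 24 h after seeding. Compound preincubated 10 min, then quinpirole (12 nM) with forskolin analogue NKH477 (200 nM), 30 min, room temperature. Detection by time-resolved FRET of cAMP.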

Measured: Potency

CCOC(=O)c1ccccc1C(=O)OCC
not listed: [20]
inactive: all other assays above

ClC(Cl)=C(c1ccc(Cl)cc1)c1ccc(Cl)cc1
active: [1] 39.5 µM
inactive: all other assays above

O=C(O)C(Br)Br
inactive: all assays above

CN(C)c1ccc(N(C)C)cc1
active: [2] 54.6 µM | [10] 365 nM
not listed: [17] | [18] | [19] | [20]
inactive: all other assays above

O=C(O)c1ccccn1
inactive: all assays above

C=CCOC(N)=O
inactive: all assays above

C1CN2CCC1CC2
inactive: all assays above

CCC[N+](=O)[O-]
44.9 µM (active) and inactive: [9]
2.68 µM (active) and inactive: [1]
inactive: all other assays above

Cc1ccc(N)cc1
inactive and 48.6 µM (active): [2]
inactive: all other assays above

N#CCCCCC#N
not listed: [20]
inactive: all other assays above

Cc1ccc(N=C=O)cc1N=C=O
active: [2] 62.7 µM and 48.6 µM
inactive: all other assays above

C=C(C)C#N
inactive: all assays above

O=P(OCCCl)(OCCCl)OCCCl
not listed: [20]
inactive: all other assays above

Nc1ccc(Oc2ccc(N)cc2)cc1
inactive: all assays above

CCCCCON=O
not listed: [19] | [20]
inactive: all other assays above

Oc1ccccc1-c1ccccc1
62.6 µM (active) and inactive: [2]
inactive: all other assays above

Clc1ccc(C(Cl)(Cl)Cl)cc1
inactive: all assays above

O=[N+]([O-])c1ccccc1
inactive: all assays above

CCCC(C)(COC(N)=O)COC(=O)NC(C)C (stereo not drawn)
inactive: all assays above

O=C(O)C(F)(F)C(F)(F)C(F)(F)C(F)(F)C(F)(F)C(F)(F)C(F)(F)F
not listed: [20]
inactive: all other assays above

Cc1ccc(N)c(N)c1
active: [2] 4.87 µM and 68.6 µM
inactive: all other assays above

ClCCN1CCCC1
inactive: all assays above

O=C(NC(=O)c1c(F)cccc1F)Nc1cc(Cl)c(OC(F)(F)C(F)C(F)(F)F)cc1Cl (stereo not drawn)
active: [14] 9.42 µM
not listed: [20]
inactive: all other assays above

CC1=C2[C@H]3OC(=O)[C@@H](C)[C@@H]3CC[C@@]2(C)C=CC1=O
not listed: [20]
inactive: all other assays above

Cc1ccccc1O
inactive: all assays above

O=NN1CCOCC1
inactive: all assays above

C(=NC1CCCCC1)=NC1CCCCC1
active: [1] 54.8 µM | [2] 30.6 µM
inactive: all other assays above

ClCc1ccccn1
inactive: all assays above

CCCCN=C=O
inactive: all assays above

CC(C)OS(C)(=O)=O
inactive: all assays above
